Experimental findings from PubChem BioAssay AID618 (Sanford-Burnham Center for Chemical Genomics, 2007) are described below.

About 540 (0.62%) of roughly 87,000 compounds were called active. How the calls were made is not given here. The full list was thinned out, with actives kept by preference. Entries with a potency or affinity are not part of this list.

The assay is described as follows: MT1-MMP gene expression reporter suppression – cell-based, luciferase reporter, luminescence (AID 618).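 Further: actives suppress MT1-MMP promoter-driven transcription so potencies describe inhibitors.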 The note with it: MT1-MMP promoter luciferase reporter cells. A general note: A reporter such as luciferase makes a cellular process visible.
On to `COCCCNS(=O)(=O)c1ccc2c(c1)CCN2C(C)=O`, for which the compound was called inactive.
Consider `Cc1ccc(Nc2cc(C)nn2-c2nc(C)cc(=O)[nH]2)cc1`, for which the compound was classed as active.
As for `Cc1nnc(SCC(=O)Nc2sc3c(c2C#N)CCCC3)[nH]c1=O`, the call was inactive.
Regarding `Cc1ccc(N/C=C/C(=O)c2ccc(C)cc2)cc1`, the compound was classed as inactive.
In the case of `Cc1cc(C)c2c(N)c(C(=O)NC3CC3)sc2n1` it was “inactive”; in that of `O=C1C2CC=C(Cl)CC2C(=O)N1CCc1ccccc1` (stereo not drawn), “inactive”.
As for `Cc1ccc(C(=O)NCc2cccs2)cc1S(=O)(=O)N1CCCCC1`, the entry is “inactive”; as for `COC(=O)c1nn(-c2ccc3c(c2)OCO3)cc1O`, “inactive”; as for `CSc1cc(-c2ccc(Cl)cc2)n(Cc2ccccc2)c(=O)c1C#N`, “inactive”.
With `Cc1cccc(C)c1NC(=O)CSc1nnc(CCCCCNC(=O)OC(C)(C)C)o1`, the compound was called inactive.
Consider `O=C(O)CCc1nn2cc(-c3ccccc3)nc2[nH]c1=O`, for which the compound was called inactive.
As for `CC(C)NC(=O)c1ccccc1NC(=O)c1ccccc1N(C)S(C)(=O)=O`, the entry is “inactive”; as for `CC(C)n1c(-c2ccc(N(C)C)cc2)nc2ccccc21`, “inactive”.
As for `COCCCN1C(=O)C(=O)/C(=C(/O)c2ccc(OC(C)C)cc2)C1c1cccnc1` (stereo not drawn), the entry is “inactive”; as for `Cc1nnc2sc(-c3ccc(NC(=O)c4cccnc4)cc3)nn12`, “inactive”.
In the case of `COc1cc(C)c(Cl)cc1S(=O)(=O)n1cnc(C)c1`, the call was inactive.
In the case of `COc1ccc(C)cc1NC(=O)CSc1nnc(CC(=O)Nc2ccccc2C)n1C` it was “inactive”.
In the case of `COc1cc(C2CC(=O)c3c([nH]c(C(=O)OCCOC(C)C)c3C)C2)cc(OC)c1OC` (stereo not drawn) it was “inactive”.
Regarding `CC(C)(C)C(=O)Nc1ccc2oc(-c3cc(F)c(F)cc3Cl)nc2c1`, the compound was called inactive.
For the compound `CCCCN1Cc2cc(C(=O)c3cc(F)ccc3O)cnc2NC1=O`, the compound was called inactive.
In the case of `COc1ccc(-c2noc(-c3ccccc3-c3ccccc3)n2)cc1`, the compound was classed as inactive.
Take `CCOc1nc(NCCc2ccc(OC)c(OC)c2)nc(N2CCN(c3ccc(OC)cc3)CC2)n1`: the result was inactive.
As to `O=C(O)CCc1nn2cnc3sc4c(c3c2nc1=O)CCCC4`, the call was inactive.
Turning to `COc1ccc(/C(C)=N\n2cnnc2)cc1`, the compound was classed as inactive.
In the case of `CCOc1ccc(C2=Nn3c(nnc3-c3ccccc3OC)SC2)cc1` it was “active”; in that of `S=C(Nc1ccccc1)c1ccccn1`, “inactive”; in that of `N=c1cc(C2(O)CCCCC2)n2c(nc3ccccc32)s1`, “active”.
In the case of `Nc1nc(-c2ccccc2)cs1` it was “inactive”; in that of `Cc1ccc(-c2csc(NC(=O)c3ccno3)n2)cc1`, “inactive”.
In the case of `COc1ccc(C(=O)Nn2c(SCC(=O)NC3CCCC3)nc3ccccc3c2=O)cc1`, the outcome was inactive.
In the case of `CC(C)C(=O)N1CCc2cc(-c3csc(N)n3)ccc21`, the result was inactive.
On to `c1ccc2[nH]c(-c3ccnc4ccccc34)nc2c1`, for which the result was inactive.
On to `CCOC(=O)c1sc(NC(=O)c2cncc(Br)c2)nc1C`, for which the compound was classed as inactive.
As to `CCSc1nnc(-c2ccc(Cl)cc2Cl)o1`, the outcome was inactive.
Consider `COc1ccc(OC)c(S(=O)(=O)NCCO)c1`, for which the outcome was inactive.
`CC(=O)c1cccc(NC(=O)N2CCCC2C(=O)NCc2ccc(F)cc2)c1` (stereo not drawn): the outcome was inactive.
For the compound `Cn1c(C(=O)N2CCN(Cc3ccccc3)CC2)cc2c(=O)n(C)c3ccccc3c21`, the outcome was inactive.
With `CCOC(=O)CNC(=O)c1sc2nc(C)cc(C)c2c1N`, the result was inactive.
As for `Cc1ncc(S(=O)(=O)c2ccccc2)c(-c2ccc(Cl)cc2Cl)n1`, the result was inactive.
With `O=C(Oc1ccc(-c2ccccc2)cc1)N1CCOCC1`, the outcome was inactive.
Consider `O=c1c2c(nc3cc(-c4ccccc4)[nH]n13)CCC2`, for which the call was inactive.
In the case of `CN(C)CCNS(=O)(=O)c1ccc(Cl)cc1`, the compound was classed as inactive.
As for `CCc1ccc(-c2ccc(C(=O)O)cc2)nc1`, the compound was called inactive.
In the case of `O=C1c2ccccc2C(=O)c2c1oc(C(F)(F)F)c2C(=O)c1ccccc1`, the compound was classed as inactive.
For the compound `CCc1nnc(NC(=O)CSc2nc3c(cc2C#N)CCC3)s1`, the compound was called inactive.
In the case of `Cc1cc(C)nc(NS(=O)(=O)c2ccc(Br)s2)c1`, the outcome was inactive.
With `O=C1CC(C(=O)Nc2cccc3ccccc23)C2(CCCC2)O1` (stereo not drawn), the call was inactive.
On to `CC(C)c1ccc(OCc2nc(-c3ccccn3)no2)c(Br)c1`, for which the result was inactive.
For `COc1ccc(N/C=C(\C#N)c2ccc(OCCCF)cc2)cc1`, the outcome was inactive.
As for `O=C(Oc1ccnc2cc(Cl)ccc12)N1CCOCC1`, the entry is “inactive”.
Regarding `O=c1[nH]c(=O)n([C@H]2C[C@H](O)[C@@H](CO)O2)cc1F`, the compound was called active.
With `C=CCn1c(C)cc(C(=O)CSc2nc3ccccc3o2)c1C`, the compound was classed as inactive.
With `NS(=O)(=O)c1ccc(NS(=O)(=O)c2cccs2)cc1`, the result was inactive.
Regarding `Cn1cnnc1SCC(=O)Nc1ccccc1`, the call was inactive.
For the compound `Cc1nnc(NC2=NCCCCC2)o1`, the compound was classed as inactive.
As for `COc1ccc(OC)c(NC(=O)Cc2coc3cc(C)cc(C)c23)c1`, the entry is “inactive”; as for `CSc1nc2nc(C(F)(F)F)cc(-c3ccccc3)n2n1`, “inactive”.
Turning to `O=C(Cn1nc(-c2ccccc2F)ccc1=O)NCc1ccc2c(c1)OCO2`, the result was inactive.
As for `O=C(NCCCN1CCOCC1)c1ccccc1`, the entry is “inactive”; as for `CC1(CCc2ccccc2)NC(=O)N(Cc2nnc(-c3ccccc3Br)o2)C1=O` (stereo not drawn), “inactive”; as for `CCOC(=O)c1c(NC(=O)CN(C)C)sc(C(=O)N(CC)CC)c1C`, “inactive”.
Consider `Cn1cccc1C(=O)NC(=O)COC(=O)CC12CC3CC(CC(C3)C1)C2`, for which the result was inactive.
Regarding `CCOc1ccccc1OCCCC(=O)Nc1ccc(OC)nc1`, the result was inactive.
As for `CCn1cc(C(=O)N2CCc3ccccc3C2)c(=O)c2cc(S(=O)(=O)N3CCCCC3)ccc21`, the outcome was inactive.
Turning to `COC(=O)[C@@H]1C[C@@H]2CC[C@@H](O)C[C@@H]2N1Cc1ccc(-c2ccccc2)cc1`, the compound was called inactive.
Consider `O=C(N/N=C/C=C/c1ccccc1)c1ccccc1Br`, for which the compound was classed as inactive.
Consider `COc1cc(OC)cc(-c2cc3nc(C)c(CCC(=O)NC(C)CCc4ccco4)c(C)n3n2)c1` (stereo not drawn), for which the compound was called inactive.
As for `C=CCOc1ccc2nc(NC(=O)OC)[nH]c2c1`, the entry is “active”.
As for `Cc1cccc(OCC(=O)Nc2cccc(O)c2)c1`, the compound was classed as inactive.
Turning to `Cc1ccc(-c2cc(NC(=O)CCl)n(-c3ccccc3)n2)cc1`, the outcome was inactive.
For `CN(C)c1ccc(/C=c2\sc3n(c2=O)CCCN=3)cc1`, the compound was classed as active.
In the case of `CC(C)N(Cc1nc(-c2ccc(Cl)cc2)no1)C(=O)CN(C)S(=O)(=O)c1ccc(Cl)cc1` it was “inactive”.
Regarding `CCOc1ccccc1C(=O)N1CCN(c2cccc(Cl)c2)CC1`, the compound was called active.
As to `O=C(/C=C/NNC(=O)c1ccccc1)c1ccccc1`, the outcome was inactive.
For `CCn1cc(C(=O)N2CCCC2)c(=O)c2cc(S(=O)(=O)N(C)C)ccc21`, the outcome was inactive.
Regarding `Cn1c(=O)c2c(nc(NCc3ccccc3)n2Cc2ccc(F)cc2)n(C)c1=O`, the call was inactive.
Regarding `CC1CCCc2sc3nc(N4CCN(CCO)CC4)n4ncnc4c3c21` (stereo not drawn), the outcome was inactive.
For the compound `CCN(CC)c1ccc2cc(C(=O)Nc3ccccn3)c(=O)oc2c1`, the result was inactive.
For the compound `CCCc1ccc(-c2cc(N)n[nH]2)cc1`, the result was inactive.
As to `Cc1cccc(NC(=O)CN2C(=O)COc3ccc(Cl)cc32)c1`, the call was inactive.
For `O=C(OC1CCOC1=O)c1ccc(-c2nc3ccccc3s2)s1` (stereo not drawn), the call was inactive.
In the case of `CCOc1ccc(OCc2cccc(C(=O)O)c2)cc1`, the outcome was active.
As for `CC(=O)Nc1ccc(S(=O)(=O)N2CCC(c3nc4ccc(C)cc4[nH]3)CC2)cc1`, the result was inactive.
Turning to `CC(C)(C)c1ccc(OCC(=O)Nc2ccc(-c3nc4cccnc4o3)cc2)cc1`, the compound was classed as inactive.
As for `O=C(NCCCN1CCCC1=O)c1cc(=O)c2ccccc2o1`, the result was inactive.
Regarding `O=C(Cc1ccccc1)Nc1nc2ccccc2[nH]1`, the compound was called inactive.
For the compound `Nc1nc(Nc2ccccc2)nc2ccccc12`, the result was active.
In the case of `O=[N+]([O-])/C(C(Cl)=C(Cl)Cl)=C(\Nc1ccc(F)cc1)n1cncn1` it was “inactive”; in that of `COc1ccc(C2C(C#N)=C(N)Oc3n[nH]c(-c4ccccn4)c32)c(OC)c1OC` (stereo not drawn), “inactive”.
In the case of `CCc1cn([C@H]2C[C@H](O)[C@@H](CO)O2)c(=O)[nH]c1=O` it was “inactive”.
For `Cc1cccn2cc(-c3ccccc3)nc12`, the compound was called inactive.
Consider `C=CCNC(=O)c1ccc2nccnc2c1`, for which the outcome was inactive.
As for `CCC1=Nc2cc(C(=O)NCCCOC(C)C)ccc2Sc2ccccc21`, the entry is “inactive”.
Consider `NC(=O)c1cnn2c(C(F)(F)F)cc(-c3ccc(F)cc3)nc12`, for which the compound was classed as inactive.
As for `COc1cccc(CN2C(=O)c3ccccc3C2C(=O)NCC2CCCO2)c1` (stereo not drawn), the entry is “inactive”; as for `CCCc1ccc(-c2ccc(C(=O)O)cc2)nc1`, “inactive”.
Consider `CC(=O)N1CCc2[nH]c3ccccc3c2C1`, for which the call was inactive.
Turning to `O=C(Nc1nc2ccccc2[nH]1)c1ccccc1F`, the compound was classed as active.
For the compound `Cc1ccc(C)c(NC(=O)CSc2nnc(-c3ccccc3)o2)c1`, the call was inactive.
As for `COc1ccc(CCN(Cc2cc3cccc(C)c3[nH]c2=O)C(=O)NC2CCCCC2)cc1OC`, the entry is “inactive”; as for `COc1ccc(-c2cc3nc4n(c(=O)c3s2)CCOC4)cc1`, “inactive”; as for `COc1cc(C(=O)NCCC2=CCCCC2)cc(OC)c1OC`, “inactive”.
Regarding `COc1cccc(NS(=O)(=O)c2ccc3[nH]cc(C(=O)NC4CC4)c(=O)c3c2)c1`, the compound was called inactive.
Take `CCN(CC)C(=O)N1CCn2c(nc3ccccc32)C1`: the call was inactive.
As to `Cc1ccc(C)c(C(=O)CC2(O)C(=O)Nc3ccccc32)c1` (stereo not drawn), the compound was called inactive.
With `Cc1ccc(CNCc2cc3c(C(C)(C)C)nn(-c4ccccc4)c3[nH]c2=O)cc1`, the result was inactive.
As to `Cc1cc(C)cc(-c2nc(-c3ccncc3)no2)c1`, the result was inactive.
As to `CCCCCCc1ccc(-c2ncc(N)cn2)cc1`, the call was active.
As for `Cc1nnc(C)n1/N=C/c1ccc2c(c1)OCCO2`, the call was inactive.
Consider `Cc1c(C(=O)NCc2ccoc2)oc2ccc3c(c12)C(=O)CC(C)(C)O3`, for which the compound was classed as inactive.
For the compound `Cc1cc(NCCCn2ccnc2)n2ncc(-c3ccccc3)c2n1`, the compound was called active.
Take `CN(C)/C=N/c1c(C#N)nnn1Cc1ccccc1`: the compound was classed as inactive.
In the case of `COc1ccc(C)cc1NC(=O)c1ccc(N(C)S(C)(=O)=O)cc1` it was “inactive”; in that of `O=c1c2ccccc2ncn1Cc1nc2ccccc2s1`, “inactive”; in that of `CCN1CCN(/C=N/c2nc(C)cs2)CC1`, “inactive”.
On to `O=C(Nc1ccc(NC(=O)c2ccco2)nc1)c1cccnc1`, for which the call was inactive.
For `Oc1ccccc1-c1cc(-c2ccc3c(c2)OCCO3)n[nH]1`, the outcome was active.
As for `O=C(Nc1ccccc1C(=O)OCn1nnc2ccccc2c1=O)c1ccco1`, the entry is “inactive”; as for `Cc1ccc(C)c(SCC(=O)OCC(=O)Nc2ccc(S(=O)(=O)N3CCOCC3)cc2)c1`, “inactive”.
As to `Cc1cc2ccccc2c(=O)n1CC(=O)Nc1ccc2c(c1)OCCO2`, the compound was called inactive.
Take `O=C1C/C(=C/NCc2ccccc2)C(=O)N1`: the compound was called inactive.
Take `Clc1ccc(-c2nc(N3CCCCC3)nc3ccccc23)cc1`: the result was inactive.
As for `Cc1csc(NC(=O)CSc2nnc(-c3ccoc3C)o2)n1`, the entry is “inactive”.
